Hits are enriched below; roughly 7.3% of the tested compounds scored in any of these assays.
Rab9 prom act – qHTS Assay for Rab9 Promoter Activators. AID 485297, 2010. Potency, µM (top dose mostly 9.22 µM), for the others: at the top dose activation, negative = inhibition, hits mostly activators. Huh7 Rab9 promoter-luciferase reporter, luminescence, 24 h. actives 2.8% (n = 320,000); further: % of control where 0% means no effect; nearly all actives have a fitted effect of over 60% in size
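Measured in stably transfected Huh7 cells bearing a Rab9 promoter–luciferase construct: 24 h compound treatment at 37 °C, followed by luminescence detection.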
Luc counter – Counterscreen for Luciferase (Kinase-Glo TM) Inhibition. Kinase-Glo luciferase, ATP luminescence, 8 min. Potency, µM (series often up to 38.3 µM), without a hit: at the top dose activity change, negative = inhibition, usual class: inhibitors. actives 0.28% (n = 200,000). AID 1379, 2008; further: on the % scale 0 is the no-effect control and ±100 the full control effect; nearly all actives have a fitted effect of over 60% in size
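Kinase-Glo luciferase light output from ATP and luciferin was measured with 10 uM ATP, within the enzyme's linear range. Buffer: 50 mM imidazole pH 7.2, 50 mM KCl, 7 mM MgCl2, 0.01% Tween 20, 0.05% BSA; luminescence read after 8 min at ambient temperature.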
SMN2 splice up – qHTS Assay for Enhancers of SMN2 Splice Variant Expression. HEK293 SMN2-luciferase splicing reporter, luminescence, 30-36 h. actives 2.8% (n = 210,000). Potency, µM (series often up to 46.1 µM), for inactives: at the highest dose activity change, positive = activation, most hits filed as activators; further: % of control where 0% means no effect; nearly all actives have a fitted effect of over 55% in size
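qHTS luciferase splicing reporter: luminescence rises when SMN2 exon 7 is included in transfected HEK293 cells. Compound exposure lasted 30-36 h at 37C, with 4.5 mM final sodium butyrate as control, followed by a ONE-Glo read.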
ELG1 genotoxic – qHTS screen for small molecules that induce genotoxicity in human embryonic kidney (HEK293T) cells expressing luciferase-tagged ELG1 | HEK293T ELG1-luciferase reporter, luminescence, 16 h | Potency, µM (titrated, usually from 46 µM), for inactives: top-dose activity change, positive = activation, usual class: activators | actives 1.3% (n = 330,000); further: % of control where 0% means no effect; nearly all actives have a fitted effect of over 60% in size
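16 hr compound incubation (37 °C, 5% CO2) of HEK293T cells carrying luciferase-tagged ELG1; luciferase then measured by ONE-Glo luminescence after 30 min at RT.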
FLuc counter – qHTS profiling assay for firefly luciferase inhibitor/activator using purifed enzyme and Km concentrations of substrates (counterscreen for miR-21 project); AID 588342, 2011; Luciferin 4-monooxygenase (Photinus pyralis), P08659; purified FLuc, Km substrates, luminescence inhibition; actives 6.9% (n = 360,000); Potency, µM (series often up to 57.5 µM), without a hit: top-dose activity change, negative = inhibition, hits mostly inhibitors;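 further: plate controls were vehicle for no effect and reference inhibitor for full effect; nearly all actives have a fitted effect of over 55% in size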
Target sequence (P08659 whole entry, looked up): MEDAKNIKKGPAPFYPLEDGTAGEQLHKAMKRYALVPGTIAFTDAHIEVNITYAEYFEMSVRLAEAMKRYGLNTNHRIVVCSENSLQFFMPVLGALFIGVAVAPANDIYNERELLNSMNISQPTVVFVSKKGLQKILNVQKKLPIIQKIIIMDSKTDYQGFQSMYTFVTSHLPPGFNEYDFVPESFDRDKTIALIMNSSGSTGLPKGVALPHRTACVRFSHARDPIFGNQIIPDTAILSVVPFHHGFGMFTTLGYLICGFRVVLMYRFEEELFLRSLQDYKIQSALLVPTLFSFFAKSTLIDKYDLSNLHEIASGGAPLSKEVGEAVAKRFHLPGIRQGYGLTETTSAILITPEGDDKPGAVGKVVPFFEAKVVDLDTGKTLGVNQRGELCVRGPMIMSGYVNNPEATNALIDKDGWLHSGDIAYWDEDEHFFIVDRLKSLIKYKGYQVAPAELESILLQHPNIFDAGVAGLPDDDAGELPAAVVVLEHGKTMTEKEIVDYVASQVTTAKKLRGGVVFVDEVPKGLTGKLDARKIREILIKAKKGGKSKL
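Purified P. pyralis luciferase, 10 nM final, with Km-level 10 uM D-luciferin and 10 uM ATP in 50 mM Tris acetate pH 7.5, 10 mM Mg acetate, 0.01% Tween-20, 0.05% BSA; 6-point qHTS titration about 60 µM downward; luminescence read.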
NPC1 prom act – qHTS Assay for NPC1 Promoter Activators; Huh7 NPC1 promoter luciferase reporter, 24 h; Potency, µM (top dose mostly 9.22 µM), without a hit: at the highest dose activation, usual class: activators; actives 2.4% (n = 320,000); AID 485313, 2010; further: % of control where 0% means no effect; nearly all actives have a fitted effect of over 60% in size
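Stably transfected Huh7 (NPC1 promoter→luciferase), 1500 cells/well in Opti-MEM + 10% FBS, 2 h settle, then compound 24 h at 37 °C. Luminescence after 10 min with Amplite reagent.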
Starred values were filed as active, the others as inactive; ? = inconclusive; . = not tested or not shown; [ ] = dose if it differs, or a comment. The call rests on the fitted dose curve; in most records, active means well fitted curve in the direction sought with a large enough effect; inconclusive means small, poorly fitted or top-dose-only effect, or another doubt; inactive means no such curve, though single readings can be large; an effect the other way counts as inactive or inconclusive. Potency means the concentration at half of the fitted maximal effect.

SMILES	Rab9 prom act	Luc counter	SMN2 splice up	ELG1 genotoxic	FLuc counter	NPC1 prom act
Cc1cccc(C(=O)Nc2cccc(C(=O)OCc3cc(=O)n4nc(C(C)C)sc4n3)c2)c1	.	.	.	.	-20%	.
c1ccc2c(c1)CCc1c(-c3ccncc3)n[nH]c1-2	18%	.	.	?	?	?
COc1cc(NC(=O)C2=CC(c3ccc(F)cc3)=NS(=O)(=O)N2C)cc(OC)c1OC	.	.	.	.	1.3µM*	.
O=C(Nc1ccon1)c1csc2ccccc12	-2%	1%	?	0%	-10%	4%
COc1ccc(/C(C)=N/Nc2nc3ccccc3n3cnnc23)cc1OC	9%	.	.	-1%	11µM*	4%
O=C(CSc1ccccc1)Nc1ccc(N2CCOCC2)c(F)c1	3.2µM*	.	.	?	?	3.5µM*
Cc1ccc(C)c(NC(=O)CCc2c(C)nn(-c3ccc(N4CCCC4)nn3)c2C)c1	.	.	.	.	0%	.
CN(C)C=NC(=O)c1cc(C(=O)c2ccccc2Cl)c[nH]1	-6%	-2%	-4%	1%	1%	1%
NS(=O)(=O)c1ccc2nc(NC(=O)c3ccncc3)sc2c1	23%	.	.	12%	6.7µM*	18%
Cc1csc(NC(=O)CCC(=O)c2cccs2)n1	7%	-4%	-13%	-18%	-13%	6%
O=C(O)c1ccc(N=Cc2c(O)ccc3ccccc23)cc1	3%	.	.	1%	30µM*	2%
Cc1cc(C)c(S(=O)(=O)N(CC(=O)O)C2CCCCC2)c(C)c1	-7%	1%	-4%	-6%	2%	1%
O=C(Nc1ccccc1Cl)c1csc(-c2cccnc2)n1	2.8µM*	.	.	18%	12µM*	2.8µM*
CCOC(=O)c1c(C)[nH]c(N=Nc2ccccc2)c1C	?	2%	4%	12µM*	12µM*	?
C=CCNc1ncnc2c1cnn2-c1cccc(C)c1	1.4µM*	2%	11µM*	2.9µM*	4.8µM*	2.5µM*
Cc1ccc(C(=O)Nc2ccc3c(c2)CCC3)cc1S(=O)(=O)N1CCOCC1	2.2µM*	-1%	?	?	17µM*	?
O=C(NCc1ccco1)c1sc2ccccc2c1Cl	?	1%	?	?	21µM*	26%
Cc1ccc(-n2ncc3c(N4CCCCC4)ncnc32)cc1Cl	.	.	.	.	0.13µM*	.
CC(C)c1ccc(C(=O)Nc2nnc(S(=O)(=O)N3CCOCC3)s2)cc1	0%	.	.	-2%	17µM*	-5%
Cc1ccc2nc(-c3ccccc3)c(-c3ccccc3)nc2c1	2%	-2%	.	-8%	-11%	-3%
CSc1ccc(S(=O)(=O)NCc2ccccc2C)cc1	1%	2%	11%	0%	2%	-1%
O=C(Nc1ccccc1-c1nc2ccccc2s1)c1ccco1	13%	10%	-30%	0%	-1%	2%
CC1=C(C(=O)NC(C)C)C2(CCC(C)CC2)OC1=O (stereo not given)	1%	0%	8%	1%	2%	1%
O=C(c1cc(-c2cccc(Cl)c2)on1)N1CCN(c2ccccc2)CC1	-2%	.	4%	5%	?	1%
NC(=O)C[C@H](NC(=O)Cc1ccc(O)cc1O)C(=O)O	.	1%	-2%	.	.	.
SMILES	Rab9 prom act	Luc counter	SMN2 splice up	ELG1 genotoxic	FLuc counter	NPC1 prom act
O=C1N/C(=C\c2nc3ccccc3s2)c2ccccc21	0.28µM*	.	.	0.58µM*	0.19µM*	1µM*
CCN(C(=O)c1cc2ccccc2oc1=O)c1ccccc1	?	-3%	-22%	9.2µM*	9.5µM*	?
CCOc1ccc(/C=N/NC(=O)c2cc(-c3ccccc3)nc3ccccc23)cc1O	0%	.	.	-18%	15µM*	1%
COc1cc(/C=N/NC(=O)c2nc(-c3ccccc3)n(-c3ccccc3)n2)ccc1O	1%	0%	-9%	1%	?	3%
O=c1[nH]nc(-c2ccc(F)cc2)cc1-c1ccccc1	1%	.	.	6%	1%	2%
CC(=O)Nc1cc(NC(C)=O)cc(C(=O)OCC(=O)c2ccc3c(c2)OCO3)c1	1%	.	.	29%	-3%	-3%
O=C(Nc1ccc(Cl)c(Cl)c1)C1=Cc2ccccc2OC1	2.5µM*	3%	?	?	11µM*	?
O=C(Nc1cccc(-c2ccc(N3CCCCC3)nn2)c1)C(F)(F)F	0.79µM*	.	.	?	1.3µM*	0.28µM*
CC1CCCN(c2csc3ccccc3c2=O)C1 (stereo not given)	.	.	.	.	8.5µM*	.
CCOc1ncccc1C(=O)OCc1ccc(Cl)cc1	-3%	3%	5%	0%	?	5%
O=C(NCCc1ccc(F)cc1)N1CCOCC1	18%	2%	?	29%	-12%	15%
CCc1noc(C)c1C(=O)Nc1nc(-c2ccccc2)c(C(C)=O)s1	-9%	.	.	-2%	15µM*	-1%
CSc1ccc(/C=C/C(=O)OCC(=O)N2CCc3ccccc32)cc1	-1%	.	.	0%	4%	-2%
COc1ccc(NC(=O)c2cc3cc(C)ccc3[nH]2)cc1	.	.	.	.	-1%	.
CC(Sc1n[nH]c(=O)[nH]c1=O)C(=O)OCc1ccccc1 (stereo not given)	.	2%	0%	.	-3%	.
Cc1ccc(NC(=O)CCN2C(=O)CSC2=O)cc1	-2%	-5%	-6%	2%	-7%	-5%

Screens from PubChem BioAssay.
